According to the supplement of paper PMC6555819:

The sequences below were run on RXRa DBDmut IVT, anti-RXR (DBD mutation: RXRa K156A/R161A, NR concentration 90 nM) (assay: PBM binding z-score (relative to random genomic background probes); higher = stronger binding; sequences stand for … in GC…GCGATTGACAGCGTAGAATGAAGG).
How it was run: (§1)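 Random background probes are the reference for binding z-scores. These scores derive from regression-normalized fluorescence on custom Agilent 4×180K protein-binding microarrays incubated 1 h with ligand-free nuclear receptor dimers. Binding was detected with antibodies against each partner (one per run).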

| Sequence | PBM binding z-score |
| --- | --- |
| TCATATAGGTATAAGGTGAAAGTCGGTGTGGTAA | 1.77 |
| GCTATTAGTTGAAAGAGCAACCGAATGATTCTCG | 0.464 |
| ACTAGCAGGCCATGTTTGGGTCACTCAAACAAAG | -0.345 |
| ATCTCTAGGTAACAAGTTCACTGAAAGAGAGGAC | 1.69 |
| TCTGCTAGGGCAACGATGGTCAGCTAATCTGCTA | -0.149 |
| GCTTGTAGATCAAGGTAAAGAAAGACTAAGCTAA | -0.256 |
| TCTGCTAAGTCAACGATGGTCAGCTAATCTGCTA | -0.0661 |
| CCTACTGGGCCACGAAAGGTCGTTGATTCAGTGA | -0.0734 |
| CAAACTAGGTCGAGAGGTCAAAGTCCGCTTCCCG | 2.17 |
| ACAGACAGGTGATGAAGGTAAGTCAGGCTATCAT | -0.263 |
| ATCGAACGGTCGAAGGTGAGTATACCCACCCGAA | -1.05 |
| AGAATGAGGTTAAGATCAGGGAAACAGAATACAT | 0.973 |
| ATATGTAGGTTAACGGTCATTCAGGTTGGTTCGC | 1.34 |
| TCTGCTAGGTCAGATGGTCAGCTAACGAGCTGCC | 0.506 |
| TCTGCGAGGTCAGTTGGTCAGCTAACGAGCTGCC | 2.8 |
| TCGAGTAGGGTAGTCGGGGCATTCAGCCAACATA | 0.261 |
| AGAATGAGGTTACCAATGATCAGGGAAACGCTTG | 0.994 |
| GCGACTGGGGCAAAGCGGGTTACCATAAGGTTGG | -0.587 |
| AGAATGAGGTTATTAAGATCATGGAATTGCGGTC | 1.87 |
| GCGACTGGGGCATCAGCAGGTTACCCTAACTTAA | -0.65 |

| Sequence | PBM binding z-score |
| --- | --- |
| CCTACTGGGCCACGAAAGGTCATTGTTTCAGTGA | 0.971 |
| CCCACTGGGCCATCAGGTCATTGATATCAACGTT | -0.268 |
| TCGAGTAGGTTACCAATCGGGCATTCAGCTTTCT | -0.0305 |
| ATCACTAGGTAAAGTTCAGTGAAAGATCGATAGA | 1.44 |
| CCTATTACTTGACCATAAGGGCAACCGAAGCTCG | 0.77 |
| CCTCGGAGGACAGGAGGTCAGAGCTGTCCGCTTT | 0.04 |
| TCTATTAATTGAAGGGCAACCGACGAGTCCGTTT | 1.24 |
| ATCGCTAGGTAAAGTTCAGTGAAAGATCGATAGA | 0.79 |
| ACTAGCAGGCCAGGGGTCACTCAAGATTAGTCCG | 1.31 |
| AGAATGAGGTTAGTAAGATCAGGGAATTGCGGTC | 0.175 |
| CTTGAAAGGTCGGTTGAGGTGAGTATACGGATAA | 1.35 |
| TGAATGAGGTAATAAGATCAGGGAACGTTGCAAA | -1.15 |
| TCGAGTAGGTTAGCAATGGGGCATTCAGCTTTCT | 0.158 |
| CAAACTAGGTCAAAGGTCACAGTCGAGCCAACCA | 2.94 |
| CTCCCAAGGTGAACAAGGTCGTTGATTACTATTC | 0.991 |
| GGAACTAGGGCAAGTTGATAGCAGAGTTTGATGG | 1.07 |
| AGACAAAGTTCATCTAGGTAACGTAAGATATGCT | 5.05 |
| TGAATGAGGTTACAAGATCAGGGAACGTTGCAAA | 0.127 |
| GCTATTAGTTGAAAGGGCGACCGAATGATTCTCG | 0.775 |
| TCTTGTAGATCAATAGAGGTTATGAAAGTGCGCT | 1.05 |

These sequences were tested on RXRa homodimer (NR concentration 180 nM) in the same assay as above.
How it was run: as §1

| Sequence | PBM binding z-score |
| --- | --- |
| TCATATAGGTATAAGGTGAAAGTCGGTGTGGTAA | 1.35 |
| GCTATTAGTTGAAAGAGCAACCGAATGATTCTCG | 0.226 |
| ACTAGCAGGCCATGTTTGGGTCACTCAAACAAAG | 0.614 |
| ATCTCTAGGTAACAAGTTCACTGAAAGAGAGGAC | 1.87 |
| TCTGCTAGGGCAACGATGGTCAGCTAATCTGCTA | -0.0028 |
| GCTTGTAGATCAAGGTAAAGAAAGACTAAGCTAA | -0.197 |
| TCTGCTAAGTCAACGATGGTCAGCTAATCTGCTA | -0.206 |
| CCTACTGGGCCACGAAAGGTCGTTGATTCAGTGA | 2.09 |
| CAAACTAGGTCGAGAGGTCAAAGTCCGCTTCCCG | 6.17 |
| ACAGACAGGTGATGAAGGTAAGTCAGGCTATCAT | 0.248 |
| ATCGAACGGTCGAAGGTGAGTATACCCACCCGAA | 0.717 |
| AGAATGAGGTTAAGATCAGGGAAACAGAATACAT | 2.58 |
| ATATGTAGGTTAACGGTCATTCAGGTTGGTTCGC | 1.88 |
| TCTGCTAGGTCAGATGGTCAGCTAACGAGCTGCC | 1.84 |
| TCTGCGAGGTCAGTTGGTCAGCTAACGAGCTGCC | 3.76 |
| TCGAGTAGGGTAGTCGGGGCATTCAGCCAACATA | -0.197 |
| AGAATGAGGTTACCAATGATCAGGGAAACGCTTG | 2.62 |
| GCGACTGGGGCAAAGCGGGTTACCATAAGGTTGG | 0.545 |
| AGAATGAGGTTATTAAGATCATGGAATTGCGGTC | 1.73 |
| GCGACTGGGGCATCAGCAGGTTACCCTAACTTAA | 0.381 |

| Sequence | PBM binding z-score |
| --- | --- |
| CCTACTGGGCCACGAAAGGTCATTGTTTCAGTGA | 5.09 |
| CCCACTGGGCCATCAGGTCATTGATATCAACGTT | 1.3 |
| TCGAGTAGGTTACCAATCGGGCATTCAGCTTTCT | 0.304 |
| ATCACTAGGTAAAGTTCAGTGAAAGATCGATAGA | 1.55 |
| CCTATTACTTGACCATAAGGGCAACCGAAGCTCG | 0.915 |
| CCTCGGAGGACAGGAGGTCAGAGCTGTCCGCTTT | 2.07 |
| TCTATTAATTGAAGGGCAACCGACGAGTCCGTTT | 0.717 |
| ATCGCTAGGTAAAGTTCAGTGAAAGATCGATAGA | 1.03 |
| ACTAGCAGGCCAGGGGTCACTCAAGATTAGTCCG | 6.16 |
| AGAATGAGGTTAGTAAGATCAGGGAATTGCGGTC | 0.741 |
| CTTGAAAGGTCGGTTGAGGTGAGTATACGGATAA | 2.5 |
| TGAATGAGGTAATAAGATCAGGGAACGTTGCAAA | 0.365 |
| TCGAGTAGGTTAGCAATGGGGCATTCAGCTTTCT | 0.129 |
| CAAACTAGGTCAAAGGTCACAGTCGAGCCAACCA | 9.91 |
| CTCCCAAGGTGAACAAGGTCGTTGATTACTATTC | 1.7 |
| GGAACTAGGGCAAGTTGATAGCAGAGTTTGATGG | 0.0337 |
| AGACAAAGTTCATCTAGGTAACGTAAGATATGCT | 4.64 |
| TGAATGAGGTTACAAGATCAGGGAACGTTGCAAA | 2.26 |
| GCTATTAGTTGAAAGGGCGACCGAATGATTCTCG | 0.22 |
| TCTTGTAGATCAATAGAGGTTATGAAAGTGCGCT | 1.55 |
